Targets with a hit are over-represented here; the source holds about 7,900 in all. About 0.6% of all pairs of compound and target were hits.
The targets below were run with CN(C)CC(=O)Nc1ccc2[nH]c(=O)c3ccccc3c2c1 (assay: log2 fold change, soluble protein after heating vs DMSO (PISA); higher = thermal stabilisation; K562 cells, 10 uM, 30 min; active = over 0.2 and 3.5 SD of the protein, either way, in both replicates (recomputed)).
In short: (§1)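 Soluble protein was defined as the supernatant after 21,000xg for 90 min. It came from K562 cells at 2×10^6 cells/mL given 10 μM compound for 30 min, heated in aliquots for 3 min across 48°C-58°C, pooled, and extracted in PBS with 0.5% NP-40 at 4°C, and was quantified by TMTpro 16plex LC-MS/MS with equalised channel sums. Thermal stability against control samples, from duplicates, is reported as log2 fold change.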

Sequence of UniProt Q6ZRS2 (Q6ZRS2 whole entry, looked up): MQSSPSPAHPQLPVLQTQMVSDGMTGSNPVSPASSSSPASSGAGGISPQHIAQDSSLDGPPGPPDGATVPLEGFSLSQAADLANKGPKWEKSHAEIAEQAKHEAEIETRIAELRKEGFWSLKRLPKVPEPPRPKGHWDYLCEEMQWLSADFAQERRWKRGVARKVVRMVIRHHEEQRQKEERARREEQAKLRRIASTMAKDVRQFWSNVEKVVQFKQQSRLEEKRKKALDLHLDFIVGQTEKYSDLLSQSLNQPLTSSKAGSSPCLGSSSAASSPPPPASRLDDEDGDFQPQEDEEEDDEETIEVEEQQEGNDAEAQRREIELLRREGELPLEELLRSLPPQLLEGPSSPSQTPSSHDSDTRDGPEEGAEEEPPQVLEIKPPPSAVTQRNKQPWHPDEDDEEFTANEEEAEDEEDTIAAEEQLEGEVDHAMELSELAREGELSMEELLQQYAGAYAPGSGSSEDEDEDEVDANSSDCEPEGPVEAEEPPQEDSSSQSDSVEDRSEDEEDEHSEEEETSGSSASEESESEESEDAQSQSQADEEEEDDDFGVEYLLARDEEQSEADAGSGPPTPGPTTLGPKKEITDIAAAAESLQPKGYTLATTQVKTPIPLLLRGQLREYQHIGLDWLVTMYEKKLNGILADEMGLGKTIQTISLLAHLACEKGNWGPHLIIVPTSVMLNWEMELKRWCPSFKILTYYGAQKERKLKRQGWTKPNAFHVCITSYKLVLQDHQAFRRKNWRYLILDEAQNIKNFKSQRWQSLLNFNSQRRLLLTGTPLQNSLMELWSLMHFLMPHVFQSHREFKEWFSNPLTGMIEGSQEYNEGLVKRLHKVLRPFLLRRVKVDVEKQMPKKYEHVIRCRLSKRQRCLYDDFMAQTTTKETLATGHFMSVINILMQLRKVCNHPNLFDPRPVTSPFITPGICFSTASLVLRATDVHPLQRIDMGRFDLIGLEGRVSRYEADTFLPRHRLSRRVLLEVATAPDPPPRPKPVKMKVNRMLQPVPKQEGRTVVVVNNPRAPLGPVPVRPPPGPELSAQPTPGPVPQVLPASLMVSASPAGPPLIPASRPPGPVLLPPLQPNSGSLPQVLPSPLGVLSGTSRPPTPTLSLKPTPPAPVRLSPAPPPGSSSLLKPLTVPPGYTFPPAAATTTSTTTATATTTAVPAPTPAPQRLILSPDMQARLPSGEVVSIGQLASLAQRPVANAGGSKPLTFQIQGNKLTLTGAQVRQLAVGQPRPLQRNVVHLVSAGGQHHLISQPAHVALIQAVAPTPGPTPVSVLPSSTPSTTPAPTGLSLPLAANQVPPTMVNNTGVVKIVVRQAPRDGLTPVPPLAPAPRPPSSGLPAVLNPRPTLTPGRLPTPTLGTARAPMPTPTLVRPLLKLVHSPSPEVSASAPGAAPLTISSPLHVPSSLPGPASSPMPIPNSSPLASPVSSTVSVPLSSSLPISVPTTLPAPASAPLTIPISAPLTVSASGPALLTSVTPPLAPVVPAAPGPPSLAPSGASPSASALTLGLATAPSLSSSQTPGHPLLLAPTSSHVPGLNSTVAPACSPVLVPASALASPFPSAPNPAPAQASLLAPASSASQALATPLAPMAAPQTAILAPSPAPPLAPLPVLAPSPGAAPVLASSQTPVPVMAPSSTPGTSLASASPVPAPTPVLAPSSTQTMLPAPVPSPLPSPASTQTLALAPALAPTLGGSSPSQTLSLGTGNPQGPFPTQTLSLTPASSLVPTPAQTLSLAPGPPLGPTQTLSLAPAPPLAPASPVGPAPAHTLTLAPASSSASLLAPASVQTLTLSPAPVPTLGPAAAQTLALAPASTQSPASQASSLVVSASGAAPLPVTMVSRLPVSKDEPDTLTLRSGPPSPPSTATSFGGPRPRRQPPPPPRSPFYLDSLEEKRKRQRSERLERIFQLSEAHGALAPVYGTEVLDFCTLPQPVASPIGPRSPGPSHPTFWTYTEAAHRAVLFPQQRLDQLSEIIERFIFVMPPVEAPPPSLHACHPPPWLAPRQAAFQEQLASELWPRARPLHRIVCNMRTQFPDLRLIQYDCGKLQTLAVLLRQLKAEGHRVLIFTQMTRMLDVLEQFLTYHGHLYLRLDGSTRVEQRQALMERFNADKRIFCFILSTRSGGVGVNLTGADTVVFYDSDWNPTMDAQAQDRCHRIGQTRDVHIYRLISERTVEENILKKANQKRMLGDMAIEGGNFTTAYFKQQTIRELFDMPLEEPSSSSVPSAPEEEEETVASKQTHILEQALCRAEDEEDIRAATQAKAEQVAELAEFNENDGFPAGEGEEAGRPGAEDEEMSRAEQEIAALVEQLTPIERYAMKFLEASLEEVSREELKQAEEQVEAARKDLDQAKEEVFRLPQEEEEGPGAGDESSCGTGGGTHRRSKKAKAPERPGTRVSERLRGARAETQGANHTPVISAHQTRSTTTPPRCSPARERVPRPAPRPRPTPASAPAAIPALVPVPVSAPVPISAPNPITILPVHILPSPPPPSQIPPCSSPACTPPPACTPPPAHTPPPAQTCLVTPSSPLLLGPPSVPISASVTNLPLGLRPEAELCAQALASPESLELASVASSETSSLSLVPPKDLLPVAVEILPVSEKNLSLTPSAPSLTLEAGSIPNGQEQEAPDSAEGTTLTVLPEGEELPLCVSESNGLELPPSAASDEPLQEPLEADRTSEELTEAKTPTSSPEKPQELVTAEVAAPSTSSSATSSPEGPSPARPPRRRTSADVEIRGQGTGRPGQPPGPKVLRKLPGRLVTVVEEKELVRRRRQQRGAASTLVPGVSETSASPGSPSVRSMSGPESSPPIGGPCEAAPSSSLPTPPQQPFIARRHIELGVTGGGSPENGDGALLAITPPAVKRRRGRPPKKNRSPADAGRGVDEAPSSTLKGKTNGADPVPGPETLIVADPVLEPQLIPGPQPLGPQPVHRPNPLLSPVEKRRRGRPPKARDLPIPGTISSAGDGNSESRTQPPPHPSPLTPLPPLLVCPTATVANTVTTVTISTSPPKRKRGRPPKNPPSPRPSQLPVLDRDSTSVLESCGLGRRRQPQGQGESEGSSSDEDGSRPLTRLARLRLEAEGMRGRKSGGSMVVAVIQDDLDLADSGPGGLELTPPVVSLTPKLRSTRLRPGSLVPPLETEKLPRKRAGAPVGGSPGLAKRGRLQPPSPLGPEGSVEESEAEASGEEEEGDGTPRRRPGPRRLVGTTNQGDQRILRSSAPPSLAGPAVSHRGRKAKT
Sequence of UniProt O95772 (O95772 whole entry, looked up): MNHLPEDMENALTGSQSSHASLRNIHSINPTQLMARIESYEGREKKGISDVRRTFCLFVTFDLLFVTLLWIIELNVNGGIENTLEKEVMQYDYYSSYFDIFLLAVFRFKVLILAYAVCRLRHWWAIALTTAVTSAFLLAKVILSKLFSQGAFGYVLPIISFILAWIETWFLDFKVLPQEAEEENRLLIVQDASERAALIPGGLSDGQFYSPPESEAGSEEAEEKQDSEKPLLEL
Sequence of UniProt P78382 (P78382 whole entry, looked up): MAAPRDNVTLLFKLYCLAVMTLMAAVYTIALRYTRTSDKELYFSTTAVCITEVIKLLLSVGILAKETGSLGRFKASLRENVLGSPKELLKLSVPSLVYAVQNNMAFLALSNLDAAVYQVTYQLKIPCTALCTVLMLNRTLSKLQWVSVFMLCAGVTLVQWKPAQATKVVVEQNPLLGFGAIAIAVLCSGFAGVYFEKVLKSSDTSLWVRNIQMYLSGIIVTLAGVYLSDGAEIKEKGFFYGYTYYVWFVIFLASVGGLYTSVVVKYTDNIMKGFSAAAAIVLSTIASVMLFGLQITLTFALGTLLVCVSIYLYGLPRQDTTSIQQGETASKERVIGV
Sequence of UniProt P23497 (P23497 whole entry, looked up): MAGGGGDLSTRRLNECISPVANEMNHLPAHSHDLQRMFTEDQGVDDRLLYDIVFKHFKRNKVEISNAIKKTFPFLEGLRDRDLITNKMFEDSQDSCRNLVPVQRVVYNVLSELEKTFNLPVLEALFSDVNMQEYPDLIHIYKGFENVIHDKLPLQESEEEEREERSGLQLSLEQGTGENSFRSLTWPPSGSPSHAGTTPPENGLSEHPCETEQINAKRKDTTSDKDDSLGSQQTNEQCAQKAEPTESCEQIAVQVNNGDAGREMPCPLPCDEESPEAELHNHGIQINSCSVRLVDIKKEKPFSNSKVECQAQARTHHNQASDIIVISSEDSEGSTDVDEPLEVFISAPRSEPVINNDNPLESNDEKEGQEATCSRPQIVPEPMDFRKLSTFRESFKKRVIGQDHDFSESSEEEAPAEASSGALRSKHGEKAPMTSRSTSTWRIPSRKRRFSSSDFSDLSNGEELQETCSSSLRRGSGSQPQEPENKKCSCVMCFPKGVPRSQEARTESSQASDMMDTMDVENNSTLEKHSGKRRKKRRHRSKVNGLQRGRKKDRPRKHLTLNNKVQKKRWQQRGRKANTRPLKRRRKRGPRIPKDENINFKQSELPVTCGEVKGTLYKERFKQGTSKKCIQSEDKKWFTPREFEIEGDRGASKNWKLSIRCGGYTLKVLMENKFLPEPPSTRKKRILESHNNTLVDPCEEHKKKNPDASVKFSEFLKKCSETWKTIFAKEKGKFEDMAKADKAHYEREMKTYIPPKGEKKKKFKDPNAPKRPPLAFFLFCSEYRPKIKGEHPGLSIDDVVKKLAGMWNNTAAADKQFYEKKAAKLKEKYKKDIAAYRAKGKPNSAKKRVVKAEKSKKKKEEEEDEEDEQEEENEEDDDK
Sequence of UniProt P55061 (P55061 whole entry, looked up): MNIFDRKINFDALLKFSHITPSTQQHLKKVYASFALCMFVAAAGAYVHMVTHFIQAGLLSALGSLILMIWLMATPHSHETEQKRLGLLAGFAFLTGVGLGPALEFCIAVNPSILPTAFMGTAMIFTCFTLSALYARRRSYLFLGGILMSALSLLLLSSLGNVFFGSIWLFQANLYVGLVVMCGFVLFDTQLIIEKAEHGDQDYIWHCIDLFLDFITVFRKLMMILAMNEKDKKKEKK
Sequence of UniProt Q8N5G0 (Q8N5G0 whole entry, looked up): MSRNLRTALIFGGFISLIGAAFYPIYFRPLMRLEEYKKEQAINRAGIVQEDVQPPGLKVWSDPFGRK

log2 fold change, inactive:
SP100 isoform 4 (UniProt P23497) -0.045
STARD3NL (UniProt O95772) -0.068
SNX5 (UniProt Q9Y5X3) 0.027
TMBIM6 isoform 2 (UniProt P55061) 0.066
TARS2 (UniProt Q9BW92) -0.019
SPTBN1 (UniProt Q01082) 0.018
SLC35A1 (UniProt P78382) -0.056
SLC38A2 (UniProt Q96QD8) -0.022
SUN1 isoform 9 (UniProt O94901) 0.002
SRCAP (UniProt Q6ZRS2) 0.121
TBP (UniProt P20226) -0.227

The targets below were run with CN(CCOC1=CC=C(C=C1)C[C@H]2C(=O)NC(=O)S2)C3=CC=CC=N3 (racemic) [rosiglitazone] in the same assay as above.
In short: as §1

log2 fold change, inactive:
SYNE2 isoform 2 (UniProt Q8WXH0) 0.053
TBK1 (UniProt Q9UHD2) 0.076
TANGO6 (UniProt Q9C0B7) 0.037
SLC38A7 (UniProt Q9NVC3) 0.036
TENT5C (UniProt Q5VWP2) 0.033
SRXN1 (UniProt Q9BYN0) 0.124
SLC29A3 (UniProt Q9BZD2) -0.049
SMARCE1 (UniProt Q969G3) -0.222
SRC isoform 2 (UniProt P12931) 0.029
SRFBP1 (UniProt Q8NEF9) 0.078
SLC39A11 (UniProt Q8N1S5) -0.007
TBC1D15 isoform 3 (UniProt Q8TC07) 0.05
TM7SF3 (UniProt Q9NS93) -0.022
SNX15 (UniProt Q9NRS6) -0.051
SPPL2B (UniProt Q8TCT7) -0.022
SMIM20 isoform 2 (UniProt Q8N5G0) 0.036
SRSF9 (UniProt Q13242) -0.07
SLC35F6 (UniProt Q8N357) 0.047
TBC1D20 isoform 3 (UniProt Q96BZ9) -0.03
TEX264 (UniProt Q9Y6I9) 0.039
SPCS2 (UniProt Q15005) 0.029
TJP1 (UniProt Q07157) 0.019
TACC2 (UniProt O95359) 0.039
SSBP4 (UniProt Q9BWG4) 0.162
SNRPB2 (UniProt P08579) -0.047
STK26 (UniProt Q9P289) 0.068
SP100 isoform 4 (UniProt P23497) -0.009
STARD3NL (UniProt O95772) 0.014
SNX5 (UniProt Q9Y5X3) 0.069
TMBIM6 isoform 2 (UniProt P55061) -0.046
TARS2 (UniProt Q9BW92) 0.018
SPTBN1 (UniProt Q01082) 0.001
SLC35A1 (UniProt P78382) -0.013
SLC38A2 (UniProt Q96QD8) 0.002
SRCAP (UniProt Q6ZRS2) 0.01
TBP (UniProt P20226) -0.035

The targets below were run with CN1C2=C(C3=C1C(=O)N(N=C3)CC4=CC(=CC=C4)N)SC(=C2)S(=O)C in the same assay as above.
In short: as §1

log2 fold change, inactive:
SYNE2 isoform 2 (UniProt Q8WXH0) -0.021
TBK1 (UniProt Q9UHD2) 0.172
TANGO6 (UniProt Q9C0B7) 0.006
TENT5C (UniProt Q5VWP2) -0.066
SLC29A3 (UniProt Q9BZD2) -0.161
SMARCE1 (UniProt Q969G3) 0.058
SRC isoform 2 (UniProt P12931) -0.002
SRFBP1 (UniProt Q8NEF9) 0.117
SLC39A11 (UniProt Q8N1S5) -0.021
TBC1D15 isoform 3 (UniProt Q8TC07) 0.018
TM7SF3 (UniProt Q9NS93) 0.025
SNX15 (UniProt Q9NRS6) 0.119
SPPL2B (UniProt Q8TCT7) 0.033
SMIM20 isoform 2 (UniProt Q8N5G0) 0.051
SRSF9 (UniProt Q13242) 0.506
SLC35F6 (UniProt Q8N357) -0.029
TEX264 (UniProt Q9Y6I9) 0.182
SPCS2 (UniProt Q15005) -0.078
TJP1 (UniProt Q07157) 0
TACC2 (UniProt O95359) 0
SSBP4 (UniProt Q9BWG4) -0.238
SNRPB2 (UniProt P08579) -0.008
STK26 (UniProt Q9P289) 0.014
SP100 isoform 4 (UniProt P23497) -0.059
STARD3NL (UniProt O95772) -0.058
SNX5 (UniProt Q9Y5X3) -0.001
TMBIM6 isoform 2 (UniProt P55061) -0.007
TARS2 (UniProt Q9BW92) -0.055
SPTBN1 (UniProt Q01082) 0.081
SLC35A1 (UniProt P78382) -0.191
SLC38A2 (UniProt Q96QD8) -0.1
SUN1 isoform 9 (UniProt O94901) 0.037
SRCAP (UniProt Q6ZRS2) -0.001
TBP (UniProt P20226) 0.001

— the supplement of paper PMC10849652
